Where “and” joins values, the source holds several entries; their conditions need not be identical. Identical values can stand only once. About 610 (9.5%) of roughly 6,400 compounds were called active. No stated cut-off is given here; in the data, active means activity change below about -70%; inconclusive means no clear call, values can overlap the other calls; inactive means above that. Only a selection was taken, and actives are over-represented in it overall. More than one record can exist for a structure, and the calls need not agree.

This experiment is described as follows: Toxoplasma gondii ME49Luc growth in HeLa cells, luciferase, no IFN-y, primary screen (AID 1259421). The settings on record: T. gondii ME49Luc in HeLa, 72 h, stronger effect = lower value, concentration not given here.
For the compound `C=CCNC(=O)c1cc([N+](=O)[O-])cc2c(=O)[nH]c(Nc3ccc(Cl)c(Cl)c3)nc12`, the activity change, negative = inhibition was 3.13% (inactive) and -6.94% (inactive).
For `C=CC(=O)Nc1ccccc1`, the activity change, negative = inhibition was -0.419% (inactive).
To `CCCCC/C=C\C/C=C\C/C=C\CCCCCCC(=O)O` belongs 4.57% (inactive).
Consider `O=C(Nc1ccccc1)C12CC1/C(=N\O)c1ccccc1O2` (stereo not drawn), for which the activity change, negative = inhibition is 7.7% (inactive) and 0.127% (inactive).
Regarding `N[C@](CC1c2ccccc2Oc2ccccc21)(C(=O)O)[C@H]1C[C@@H]1C(=O)O`, the activity change, negative = inhibition is 6.02% (inactive).
To `CC#CCOC(=O)c1c(C)nc2sc3c(c2c1N)CCC(O)C3` (stereo not drawn) belongs 49.7% (inactive) and 66.7% (inactive); to `COC(=O)C1=C(C)NC(C)=C(C(=O)OC/C=C/c2ccccc2)C1c1cccc([N+](=O)[O-])c1` (stereo not drawn), -14.8% (inactive); to `Cn1c(=O)cc(N2CCCC(N)C2)n(Cc2cc(F)ccc2C#N)c1=O` (stereo not drawn), 0.449% (inactive).
As to `O=C(OCC(O)CO)c1ccccc1Nc1ccnc2cc(Cl)ccc12` (stereo not drawn), the activity change, negative = inhibition was 5.66% (inactive).
Regarding `Cn1cnc(=N)c2[nH]cnc21`, the activity change, negative = inhibition was 11% (inactive).
To `CC(C)n1nc(-c2cc3cc(O)ccc3[nH]2)c2c(N)ncnc21` belongs -50.4% (inactive).
On to `Cc1nc(NC(=O)N2CCC[C@H]2C(N)=O)sc1-c1csc(C(C)(C)C)n1`, for which the activity change, negative = inhibition is 17.5% (inactive).
For `COc1ccc(C2CC(c3c(O)cc(C)oc3=O)=NCCS2)c(OC)c1` (stereo not drawn), the activity change, negative = inhibition was 10.3% (inactive).
To `COc1ccc(Cc2cnc(N)nc2N)cc1OC` belongs 9.87% (inactive); to `CC[C@@H](C(=O)[C@@H](C)[C@@H](O)[C@H](C)[C@@H]1O[C@@H]([C@@H](CC)C(=O)O)CC[C@@H]1C)[C@H]1OC2(C=C[C@@H](O)[C@]3(CC[C@@](C)(C4CC[C@](O)(CC)[C@H](C)O4)O3)O2)[C@H](C)C[C@@H]1C` (stereo partly drawn), -90.6% (active); to `CC(=O)NCCC(=O)N[C@@H](Cc1cnc[nH]1)C(=O)O`, 3.95% (inactive).
Consider `CC1(C)O[C@@H]2CC3C4CCC5=CC(=O)C=C[C@]5(C)C4[C@@H](O)C[C@]3(C)[C@]2(C(=O)CO)O1` (stereo partly drawn), for which the activity change, negative = inhibition was 0.966% (inactive).
To `CC(C)Cn1cnc2c1c(=O)n(C)c(=O)n2C` belongs 12.6% (inactive); to `CO/N=C(/C(=O)NC1C(=O)N2C(C(=O)O)=C(CSc3nnnn3C)CSC12)c1csc(N)n1` (stereo not drawn), 8.82% (inactive).
Take `CCCCCCCCCCCCCCCC[N+](C)(C)Cc1ccccc1`: the activity change, negative = inhibition was -3.66% (inactive).
On to `O=C1OC(=O)C2C3CCC(O3)C12` (stereo not drawn), for which the activity change, negative = inhibition is -85.1% (active).
Regarding `Cc1ncc(-c2ccnc(Nc3ccc(S(C)(=O)=O)cc3)n2)n1C(C)C`, the activity change, negative = inhibition was -84.5% (active).
To `CCC(=O)NC1CCc2cccc(OC)c2C1` (stereo not drawn) belongs 4.71% (inactive) and 6.93% (inactive).
Turning to `CC1(O)C(O)C(CO)OC1n1cnc2c(NC3CCCC3)nc(Cl)nc21` (stereo not drawn), the activity change, negative = inhibition was 13.4% (inactive).
In the case of `CCCCC(=O)O[C@H]1CC[C@H]2[C@@H]3CCc4cc(O)ccc4[C@H]3CC[C@]12C`, the activity change, negative = inhibition is -58.1% (inactive).
On to `CSCC1CN(/N=C/c2ccc([N+](=O)[O-])o2)C(=O)O1` (stereo not drawn), for which the activity change, negative = inhibition was 3.31% (inactive).
To `NCCNS(=O)(=O)c1cccc2c(Cl)cccc12` belongs -0.625% (inactive); to `O=C(/C=C/c1ccccc1)c1ccc(O)cc1`, -8.89% (inactive); to `CCOC(=O)[C@H](CCc1ccccc1)N[C@@H](C)C(=O)N1C(=O)N(C)C[C@@H]1C(=O)O`, 6.47% (inactive).
With `O=C1Nc2cc(Cl)ccc2Oc2ccccc21`, the activity change, negative = inhibition is 13.7% (inactive).
As to `COC(=O)Nc1nc2ccc(C(=O)c3ccc(F)cc3)cc2[nH]1`, the activity change, negative = inhibition is -64.8% (inactive).
For the compound `CC[C@H](C)[C@@H]([C@@H](CC(=O)N1CCC[C@H]1[C@H](OC)[C@@H](C)C(=O)N[C@@H](Cc1ccccc1)c1nccs1)OC)N(C)C(=O)[C@@H](NC(=O)[C@H](C(C)C)N(C)C)C(C)C`, the activity change, negative = inhibition was -85.6% (active).
To `CCCC(C)NC(=O)c1ccc(Cl)c(Cl)c1` (stereo not drawn) belongs 6.33% (inactive).
To `CC[C@@H](C)Nc1cc(C(=O)NC2CC3CCC(C2)N3c2ccc(C(=O)C3CC3)cn2)c(C)cc1C(N)=O` (stereo partly drawn) belongs -89.6% (active); to `CCN(CC)CC(=O)Oc1ccc(NC(C)=O)cc1`, 7.5% (inactive).
Consider `CC1(C)CC[C@]2(C(=O)O)CC[C@]3(C)C(=CCC4[C@@]5(C)CC[C@H](O)[C@@](C)(CO)C5CC[C@]43C)C2C1` (stereo partly drawn), for which the activity change, negative = inhibition is 4.93% (inactive).
To `COc1cccc(-c2ccc([C@@H](Oc3cc(-c4ccc(C[C@H](N)C(=O)O)cc4)nc(N)n3)C(F)(F)F)cc2)c1` belongs 21.9% (inactive); to `CCN(CC)c1ccc(/C=N/NC(=O)c2ccc(O)cc2)cc1`, 29.5% (inactive) and 44.8% (inactive).
To `CCCCCCCCCCCCCC[C@@H](O)[C@@H](O)[C@@H](N)CO` belongs 24.8% (inactive); to `Cc1ccnc(NC(=O)C(C)c2cccc(C(=O)c3ccccc3)c2)c1` (stereo not drawn), 48.4% (inactive); to `COc1c(-c2coc3cc4c(cc3c2=O)CC(OC(C)=O)C(C)(C)O4)ccc2c1C=CC(C)(C)O2` (stereo not drawn), -72.4% (active).
To `O=C(O)c1cc(=O)c2ccccc2[nH]1` belongs 7.07% (inactive); to `NC(=O)c1ccc(I)c([N+](=O)[O-])c1`, 13.7% (inactive); to `CCC(C)C(=O)O[C@H]1C[C@H](O)C=C2C=C[C@H](C)[C@H](CC[C@@H](O)C[C@@H](O)CC(=O)O)C21` (stereo partly drawn), 4.96% (inactive).
Consider `CCN(CC)CCCCN1c2ccccc2Oc2ccc(Cl)cc21`, for which the activity change, negative = inhibition is -10.3% (inactive) and 12.5% (inactive).
Take `C[C@H](NC(=O)Cc1cc(F)cc(F)c1)C(=O)N[C@@H]1C(=O)N(C)c2ccccc2-c2ccccc21`: the activity change, negative = inhibition was -81.4% (active).
To `CCc1nc(N)nc(N)c1-c1ccc(Cl)cc1` belongs -89.2% (active) and -80% (active).
To `C1=C(CN2CCOCC2)COc2c1cccc2OCC1CNCCO1` (stereo not drawn) belongs 2.39% (inactive).
As for `O=C(O)c1cc2cc(Cl)ccc2[nH]1`, the activity change, negative = inhibition is 10.5% (inactive).
With `O=C(CN1C(=O)c2ccccc2S1(=O)=O)Nc1ccc(O)cc1`, the activity change, negative = inhibition is 6.78% (inactive).
Regarding `CC[C@]1(O)CC2CN(CCc3c([nH]c4ccccc34)[C@@](C(=O)OC)(c3cc4c(cc3OC)N(C=O)[C@H]3[C@@](O)(C(=O)OC)[C@H](OC(C)=O)[C@]5(CC)C=CCN6CC[C@]43[C@@H]65)C2)C1` (stereo partly drawn), the activity change, negative = inhibition is -76.5% (active).
To `C#C[C@]1(O)CC[C@H]2[C@@H]3CCC4=CCCC[C@@H]4[C@H]3C(=C)C[C@@]21CC` belongs 35.3% (inactive); to `CC1(C)CC23C(=O)CCC(O)C2(C)CCC13` (stereo not drawn), 11.7% (inactive); to `O=C1CC[C@@H](C(=O)O)N1`, 4.43% (inactive).
To `C[C@H](/C=C/[C@H](C)C(C)(C)O)[C@H]1CC[C@H]2/C(=C/C=C3C[C@@H](O)C[C@H](O)C3)CCC[C@]12C` belongs 20.9% (inactive).
To `Nc1ncnc2c1ncn2[C@H]1CC[C@@H](CO)O1` belongs 1.09% (inactive); to `CC1(C)CC(=O)c2c(C(F)(F)F)nn(-c3ccc(C(N)=O)c(NC4CCC(O)CC4)c3)c2C1` (stereo not drawn), -81.9% (active).
For `CCC[C@H](NC(=O)/C(C#N)=C/c1cccc(Br)n1)c1ccccc1`, the activity change, negative = inhibition is -77% (active).
In the case of `NC1=NCN([C@H]2C[C@@H](O)[C@@H](CO)O2)C(=O)N1`, the activity change, negative = inhibition is 13.9% (inactive).
As to `CCC(CC)O[C@@H]1C=C(C(=O)O)C[C@H](N)[C@H]1NC(C)=O`, the activity change, negative = inhibition is 3.98% (inactive).
To `O=C(O)CCNC(=O)c1ccc(N=Nc2ccc(O)c(C(=O)O)c2)cc1` belongs 22.4% (inactive); to `CCN(CC)CCNC(=O)c1ccc(I)cc1`, 11.1% (inactive).
With `C[C@@H]1O[C@@H](Oc2c(-c3cc(O)c(O)c(O)c3)oc3cc(O)cc(O)c3c2=O)[C@@H](O)[C@H](O)[C@H]1O`, the activity change, negative = inhibition is 8.81% (inactive).
To `COc1cc([C@@H]2Oc3c(O)cc([C@H]4Oc5cc(O)cc(O)c5C(=O)[C@@H]4O)cc3[C@H]2CO)ccc1O` belongs -10.5% (inactive); to `C=CC(=O)Nc1ccc(OC)cc1`, 7.75% (inactive); to `O=C(NCc1cccc(O)c1)Nc1nc(-c2ccncc2)cs1`, -70.8% (active).
Consider `COc1cc(OC2CCN(C)CC2)ccc1Nc1ncc2c(n1)n(C1CCCC1)c(=O)n2C`, for which the activity change, negative = inhibition is -32% (inactive).
To `CCOc1ccc(Cc2cc([C@@]34OC[C@@](CO)(O3)[C@@H](O)[C@H](O)[C@H]4O)ccc2Cl)cc1` belongs 12.2% (inactive); to `CC1(c2ccccc2)OC(C(=O)O)=CC1=O` (stereo not drawn), 15.7% (inactive); to `COC(=O)C1=C(C)NC(C)=C(C(=O)OCCN2CCN(C(c3ccccc3)c3ccccc3)CC2)C1c1cccc([N+](=O)[O-])c1` (stereo not drawn), -60.9% (inactive) and -77.5% (active).
`CN1CC(C(=O)NC2(C)OC3(O)C4CCCN4C(=O)C(Cc4ccccc4)N3C2=O)CC2c3cccc4[nH]cc(c34)CC21` (stereo not drawn): the activity change, negative = inhibition was -10.4% (inactive).
Consider `O=C(O)c1ccc(NC(=O)[C@H](Cc2ccc(O)cc2)NC(=O)c2ccccc2)cc1`, for which the activity change, negative = inhibition was 10.1% (inactive).
With `O=C(Nc1ccc(O)cc1)c1ccccc1O`, the activity change, negative = inhibition was 30.3% (inactive).
To `CCCN(CCC)C(=O)C(CCC(=O)O)NC(=O)c1ccccc1` (stereo not drawn) belongs -0.127% (inactive) and 11.8% (inactive); to `Cn1c(O)c(C2=c3ccccc3=NC2=O)c2ccccc21`, 13.5% (inactive); to `Nc1nc(N)c([NH2+][O-])c(OCC2CCCCC2)n1`, 6.35% (inactive).
To `Cc1ccc(C(=O)c2cc(O)c(O)c([N+](=O)[O-])c2)cc1` belongs -80% (active) and 2.13% (inactive); to `CO[C@H]1C=CO[C@@]2(C)Oc3c(C)c(O)c4c(O)c(c5c(nc6cc(C)ccn65)c4c3C2=O)NC(=O)/C(C)=C\C=C[C@H](C)[C@H](O)[C@@H](C)[C@@H](O)[C@@H](C)[C@H](OC(C)=O)[C@@H]1C`, -17.3% (inactive).
